Growth data for 15 compounds are collected here from PubChem BioAssay (NCI).

Test in all cases: NCI-60 one-dose screen, 48 h (100 = growth as untreated, 0 = no growth, -100 = all killed)
One experiment deals with HCT-15 colon. The settings on record: 10 µM.
In another experiment the test system is HT29 colon. The settings on record: 10 µM.
The test system of the next experiment is SNB-75 CNS. The following applies: 10 µM.
For a further experiment, the system named is U251 CNS. The following applies: 10 µM.
The subject of the next experiment is PC-3 prostate. The settings on record: 10 µM.
A further experiment concerns SK-MEL-5 melanoma. The following applies: 10 µM.
The next experiment relates to UACC-62 melanoma. The settings on record: 10 µM unless noted.
The next experiment has as its system LOX IMVI melanoma. The following applies: 10 µM.
A further experiment has as its system SK-MEL-28 melanoma. The settings on record: 10 µM.

Compounds without any hit were thinned out: in the full panel of roughly 83,000, 20% have a hit.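 Note: values are percent growth. 100 is the growth of untreated cells, values between 100 and 0 indicate rising inhibition; between -100 and 0 indicates cell death.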 Values without a mark were called inactive. The source made the active and inactive calls. How the source made its calls: active means growth percent below 10; inactive means the rest.

For `CC(C)CCOC(=O)c1ccccc1`, the growth in the experiment with HCT-15 colon is 111%; in the experiment with HT29 colon it was 108%; in the experiment with SNB-75 CNS it was 95.6%; with U251 CNS, 97.5%; with PC-3 prostate, 97.9%; in the experiment on SK-MEL-5 melanoma, 105%. Also, the growth is 104% in the experiment with UACC-62 melanoma, 101% with LOX IMVI melanoma and 103% in the experiment with SK-MEL-28 melanoma.

Regarding `COC(=O)c1cc(-c2ccc(Cl)c(Cl)c2)[nH]c(=O)c1C#N`, the growth in the experiment on HCT-15 colon is 96.3%; in the experiment on HT29 colon, 107%; in the experiment on SNB-75 CNS, 99.2%; in the experiment on U251 CNS, 97.3%; in the experiment with PC-3 prostate, 102%; in the experiment with SK-MEL-5 melanoma, 98.9%. In addition, the growth was 90.9% in the experiment on UACC-62 melanoma, 101% in the experiment with LOX IMVI melanoma and 100% with SK-MEL-28 melanoma.

With `O=C(Cc1nc2ccc([N+](=O)[O-])cc2nc1CC(=O)c1cccnc1)c1cccnc1`, the growth is 58.3% with HCT-15 colon; 95.8% in the experiment with HT29 colon; 4% (active) with SNB-75 CNS; 37.7% with U251 CNS; 96.7% with PC-3 prostate; 74.5% with SK-MEL-5 melanoma. In addition, the growth was 69.4% in the experiment with UACC-62 melanoma, 49.4% with LOX IMVI melanoma and 80.6% in the experiment with SK-MEL-28 melanoma.

`COc1ccc(-c2cc3c(nn2)-c2ccccc2C3=O)cc1`: the growth in the experiment with HCT-15 colon is 36.7%; in the experiment with HT29 colon it was -24.8% (active); with SNB-75 CNS, -4.76% (active); in the experiment on U251 CNS, -3.45% (active); in the experiment on PC-3 prostate, 18%; in the experiment on SK-MEL-5 melanoma, 85.3%. In addition, the growth was 84.7% in the experiment on UACC-62 melanoma, 43.3% in the experiment with LOX IMVI melanoma and -49.3% (active) in the experiment with SK-MEL-28 melanoma.

In the case of `O=C(Cc1ccccc1)Cc1ccccc1`, the growth is 103% with HCT-15 colon; 108% in the experiment with HT29 colon; 99.5% in the experiment with SNB-75 CNS; 96.7% with U251 CNS; 103% in the experiment on PC-3 prostate; 96.5% with SK-MEL-5 melanoma. Besides, the growth in the experiment on UACC-62 melanoma was 97%; in the experiment on LOX IMVI melanoma it was 103%; in the experiment on SK-MEL-28 melanoma it was 108%.

As to `O=C(Cc1nc2ccc([N+](=O)[O-])cc2nc1CC(=O)c1ccccc1)c1ccccc1`, the growth was 35.2% in the experiment on HCT-15 colon; 75.3% in the experiment on HT29 colon; 65.2% in the experiment with SNB-75 CNS; 49.2% in the experiment on U251 CNS; 59.4% in the experiment on PC-3 prostate; 55% with SK-MEL-5 melanoma. The growth in the experiment with UACC-62 melanoma is 53.2%; in the experiment with LOX IMVI melanoma, 3.86% (active); in the experiment on SK-MEL-28 melanoma it was 64.7%.

Consider `Oc1ccccc1O`, for which the growth is 95.6% with HCT-15 colon; 92.1% in the experiment on HT29 colon; 89.4% in the experiment on SNB-75 CNS; 82.7% in the experiment on U251 CNS; 87.4% with PC-3 prostate; 89.3% in the experiment on SK-MEL-5 melanoma. The growth is 86.8% in the experiment on UACC-62 melanoma, 85.3% with LOX IMVI melanoma and 101% with SK-MEL-28 melanoma.

With `CC1(O)OC(COc2ccc(Cl)cc2)COC1O` (stereo not given), the growth in the experiment on HCT-15 colon was 103%; in the experiment on HT29 colon, 116%; in the experiment with SNB-75 CNS, 112%; in the experiment on U251 CNS, 100%; in the experiment with PC-3 prostate it was 107%; in the experiment on SK-MEL-5 melanoma, 101%. In addition, the growth is 89.8% with UACC-62 melanoma, 98.9% in the experiment on LOX IMVI melanoma and 107% in the experiment with SK-MEL-28 melanoma.

Take `CC1SC(N)=NC1=O` (stereo not given): the growth in the experiment with HCT-15 colon was 114%; with HT29 colon, 128%; in the experiment on SNB-75 CNS it was 103%; in the experiment with U251 CNS it was 113%; with PC-3 prostate it was 106%; in the experiment with SK-MEL-5 melanoma it was 113%. For the same compound, the results for the growth with UACC-62 melanoma, with LOX IMVI melanoma and with SK-MEL-28 melanoma were 100%, 104% and 112%, respectively.

With `CC1OC(Oc2c(-c3ccc(O)c(O)c3)oc3cc(O)cc(O)c3c2=O)C(O)C(O)C1O` (stereo not given), the growth in the experiment on HCT-15 colon is 113%; in the experiment with HT29 colon, 107%; in the experiment on SNB-75 CNS, 96.5%; in the experiment with U251 CNS it was 104%; in the experiment with PC-3 prostate, 95.5%; in the experiment on SK-MEL-5 melanoma, 91.8%. The growth in the experiment with UACC-62 melanoma was 103%; with LOX IMVI melanoma, 97.1%; in the experiment with SK-MEL-28 melanoma it was 105%.

Turning to `CC(=O)NCc1cc(C)c(C)cc1C`, the growth with HCT-15 colon was 105%; with HT29 colon it was 97.2%; in the experiment on SNB-75 CNS it was 87.9%; with U251 CNS it was 97.9%; in the experiment on PC-3 prostate it was 93.5%; with SK-MEL-5 melanoma, 104%. In addition, the growth with UACC-62 melanoma is 109%; in the experiment on LOX IMVI melanoma, 98.6%; with SK-MEL-28 melanoma, 103%.

`O=c1cc(-c2ccccc2)nc2cc(-c3ccco3)[nH]n12`: the growth in the experiment with HCT-15 colon was 67.8%; with HT29 colon, 102%; in the experiment with SNB-75 CNS, 79.4%; with U251 CNS, 90.5%; in the experiment with PC-3 prostate, 78.7%; in the experiment on SK-MEL-5 melanoma, 83.1%. Further, the growth in the experiment with UACC-62 melanoma was 67.8%; with LOX IMVI melanoma, 86.1%; in the experiment on SK-MEL-28 melanoma it was 88.6%.

In the case of `CNC(=S)NC(C)(C)C`, the growth is 106% in the experiment on HCT-15 colon; 101% in the experiment on HT29 colon; 146% with SNB-75 CNS; 97% in the experiment on U251 CNS; 89.9% in the experiment with PC-3 prostate; 93.6% with SK-MEL-5 melanoma. Besides, the growth is 94% in the experiment on UACC-62 melanoma, 105% in the experiment with LOX IMVI melanoma and 108% in the experiment on SK-MEL-28 melanoma.

On to `COc1ccc(Oc2c(I)cc(CC(NC(C)=O)C(=O)O)cc2I)cc1` (stereo not given), for which the growth is 96.6% with HCT-15 colon; 85.2% in the experiment on HT29 colon; 87.1% in the experiment with SNB-75 CNS; 86.5% in the experiment with U251 CNS; 69.5% in the experiment on PC-3 prostate; 60.7% in the experiment with SK-MEL-5 melanoma. Moreover, the growth is 73.5% in the experiment on UACC-62 melanoma, 70% in the experiment on LOX IMVI melanoma and 103% in the experiment on SK-MEL-28 melanoma.

For the compound `COC(=O)C(C)Oc1ccc(OC#N)cc1` (stereo not given), the growth was 99.7% in the experiment on HCT-15 colon; 102% in the experiment on HT29 colon; 88.9% with SNB-75 CNS; 101% with U251 CNS; 86.4% in the experiment with PC-3 prostate; 99% in the experiment with SK-MEL-5 melanoma. In addition, the growth is 86.8% in the experiment with UACC-62 melanoma, 93.2% with LOX IMVI melanoma and 106% with SK-MEL-28 melanoma.
